Structures can show the parent of a compound that is named as a salt.
Columns and labels:
Assay in all cases: thermal shift delta Tm vs DMSO control; higher = stronger stabilization (binding)
Conditions in all cases: 12.5 µM; protein concentration 2 µM
LOC_OS02G45750-cb003 = test system: LOC_OS02G45750-cb003
Method in brief: (§1)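 Thermal shift values come from differential scanning fluorimetry on purified rice kinase domains made in E. coli, with melting temperatures obtained from Boltzmann fits. Samples of 19.5 μl held 2 μM kinase, 100 mM potassium phosphate pH 7.5, 150 mM NaCl, 10% glycerol, 5 × SYPRO Orange and compound in DMSO, and were heated from 25°C to 95°C at 0.05°C/s. Each shift is a triplicate mean relative to the DMSO-only protein sample.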

LOC_OS02G54510-cb004 = test system: LOC_OS02G54510-cb004
Method in brief: as §1

LOC_OS03G04050-cb001 = test system: LOC_OS03G04050-cb001
Method in brief: as §1

LOC_OS03G12390-cb001 = test system: LOC_OS03G12390-cb001
Method in brief: as §1

LOC_OS03G27990-cb004 = test system: LOC_OS03G27990-cb004
Method in brief: as §1

LOC_OS03G50450-cb001 = test system: LOC_OS03G50450-cb001
Method in brief: as §1

LOC_OS03G50810-cb003 = test system: LOC_OS03G50810-cb003
Method in brief: as §1

LOC_OS04G35114-cb001 = test system: LOC_OS04G35114-cb001
Method in brief: as §1

LOC_OS04G38480-cb003 = test system: T1, LOC_OS04G38480-cb003
T1 sequence (whole entry): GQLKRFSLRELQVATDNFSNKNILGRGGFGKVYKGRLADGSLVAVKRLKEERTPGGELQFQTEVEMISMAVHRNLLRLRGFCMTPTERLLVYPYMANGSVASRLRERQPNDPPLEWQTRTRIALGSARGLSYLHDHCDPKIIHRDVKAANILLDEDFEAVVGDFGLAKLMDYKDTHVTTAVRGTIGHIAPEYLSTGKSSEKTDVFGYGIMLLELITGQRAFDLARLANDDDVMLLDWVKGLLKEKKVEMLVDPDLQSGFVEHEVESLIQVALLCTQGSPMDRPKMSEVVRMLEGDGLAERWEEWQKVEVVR
Method in brief: as §1

LOC_OS04G41100-cb001 = test system: T2, LOC_OS04G41100-cb001
T2 sequence (whole entry): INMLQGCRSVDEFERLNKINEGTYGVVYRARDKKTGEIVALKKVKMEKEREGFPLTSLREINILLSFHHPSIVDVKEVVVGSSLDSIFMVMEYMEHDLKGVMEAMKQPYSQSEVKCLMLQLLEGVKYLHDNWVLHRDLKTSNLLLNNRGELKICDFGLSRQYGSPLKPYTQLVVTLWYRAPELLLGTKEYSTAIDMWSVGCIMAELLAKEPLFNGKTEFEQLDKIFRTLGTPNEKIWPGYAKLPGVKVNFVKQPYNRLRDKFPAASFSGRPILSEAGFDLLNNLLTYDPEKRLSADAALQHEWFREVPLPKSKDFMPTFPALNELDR
Method in brief: as §1
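Further: purified Escherichia coli-expressed rice kinase domain construct.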

Row | SMILES | thermal shift delta Tm (LOC_OS02G45750-cb003) | thermal shift delta Tm (LOC_OS02G54510-cb004) | thermal shift delta Tm (LOC_OS03G04050-cb001) | thermal shift delta Tm (LOC_OS03G12390-cb001) | thermal shift delta Tm (LOC_OS03G27990-cb004) | thermal shift delta Tm (LOC_OS03G50450-cb001) | thermal shift delta Tm (LOC_OS03G50810-cb003) | thermal shift delta Tm (LOC_OS04G35114-cb001) | thermal shift delta Tm (LOC_OS04G38480-cb003) | thermal shift delta Tm (LOC_OS04G41100-cb001)
1 | CN1CCN(c2ccc3nc(-c4c(N)c5c(F)cccc5[nH]c4=O)[nH]c3c2)CC1 [Dovitinib (TKI-258) Dilactic Acid] | 16.3 °C | 1.95 °C | 0.96 °C | 4.57 °C | 8.19 °C | 5.49 °C | 1.54 °C | 9.41 °C | 1.48 °C | 0.82 °C
2 | C=CC(=O)Nc1cccc(Nc2nc(Nc3ccc(N4CCN(C(C)=O)CC4)cc3OC)ncc2C(F)(F)F)c1 [Rociletinib (CO-1686, AVL-301)] | 1.53 °C | 0.29 °C | 0.43 °C | 11.1 °C | 0.66 °C | 1.7 °C | 2.22 °C | 2.08 °C | 0.94 °C | 0.4 °C
3 | CCN1C(=O)CNc2ncc(-c3ccc(-c4nc[nH]n4)nc3C)nc21 | 1.71 °C | -0.29 °C | -0.03 °C | -0.17 °C | -0.12 °C | -0.24 °C | -0.05 °C | 0.7 °C | 0.95 °C | -0.13 °C
4 | O=S(=O)(c1cccc2c(I)cccc12)N1CCCNCC1 | 0.53 °C | -0.05 °C | 0.42 °C | 0.16 °C | 0.1 °C | 0.19 °C | 0.19 °C | 0.11 °C | 2.17 °C | 0.44 °C
5 | Nc1ncccc1-c1nc2ccc(-c3ccccc3)nc2n1-c1ccc(C2(N)CCC2)cc1 [Miransertib (ARQ 092) HCl] | 0.57 °C | -0.18 °C | 0.2 °C | -0.09 °C | 0.04 °C | 0.49 °C | -0.05 °C | 0.38 °C | 0.6 °C | 0.18 °C
6 | COc1cc(Nc2ncc3c(n2)-c2ccc(Cl)cc2C(c2c(F)cccc2OC)=NC3)ccc1C(=O)O [Alisertib (MLN8237)] | 2.28 °C | 4.54 °C | 0.09 °C | 0.11 °C | -0.26 °C | -0.33 °C | 1.53 °C | 2.39 °C | 0.2 °C | 0.09 °C
7 | COc1cc2ncnc(Sc3nnc(C)s3)c2cc1OC | 2.63 °C | 0.34 °C | 0.71 °C | -0.23 °C | 0.56 °C | 0.5 °C | 0.54 °C | 2.86 °C | 0.54 °C | 0.9 °C
8 | N#C/C(=C(/N)Sc1ccc(N)cc1)c1ccccc1C(F)(F)F | -0.09 °C | 0.03 °C | 0.54 °C | -0.46 °C | 0.47 °C | -0.3 °C | -0.02 °C | 0.28 °C | 0.37 °C | 0.78 °C
9 | CCN(CC)CCCC(C)Nc1ccnc2cc(Cl)ccc12 (stereo not given) [Chloroquine Phosphate] | 0.61 °C | 0.18 °C | 0.45 °C | 0 °C | 0.19 °C | 0.25 °C | 0.19 °C | 0.59 °C | 2.48 °C | 0.64 °C
10 | Cc1ccc(NC(=O)c2cccc(C(C)(C)C#N)c2)cc1Nc1ccc2ncn(C)c(=O)c2c1 | 1.15 °C | 1.43 °C | 0.45 °C | 0.66 °C | 0.38 °C | 0.1 °C | 0.54 °C | 0.51 °C | 0.88 °C | 0.24 °C
11 | Nc1ccc(C(=O)Nc2cccc(-c3nc(N4CCOCC4)c4oc5ncccc5c4n3)c2)cn1 | 0.01 °C | 0.01 °C | 1.54 °C | 0.36 °C | 0.09 °C | 0.25 °C | 0.09 °C | 0.9 °C | 0.66 °C | 0.52 °C
12 | C[C@H](CN(C)C)Oc1nc(Nc2cc3cccc(Cl)c3cn2)cnc1C#N | 2.56 °C | 0.35 °C | 0.34 °C | 1.56 °C | 0.61 °C | 0.13 °C | 1.33 °C | 1.48 °C | 1.13 °C | 0.28 °C
13 | Cc1cc(Nc2cc(N3CCN(C)CC3)nc(/C=C/c3ccccc3)n2)n[nH]1 [ENMD-2076 L-(+)-Tartaric acid] | 4.88 °C | 2.59 °C | 0.44 °C | 4.22 °C | 2.61 °C | 8.63 °C | 7.35 °C | 6.49 °C | 2.07 °C | 1.89 °C
14 | CC(C)Oc1ccc(-c2nn([C@@H](C)c3oc4ccc(F)cc4c(=O)c3-c3cccc(F)c3)c3ncnc(N)c23)cc1F | -0.54 °C | 0.17 °C | 0.23 °C | -0.28 °C | 0.5 °C | -0.25 °C | 0.13 °C | 1.09 °C | 1.36 °C | 0.19 °C
15 | C[C@H]1CNC(=O)c2cnn3ccc(nc23)N[C@H](C)c2cc(F)ccc2O1 | 3.54 °C | 6.11 °C | 0.53 °C | 0.55 °C | 0.55 °C | 0.87 °C | 2.52 °C | 2.45 °C | 3.37 °C | 0.09 °C
16 | Cc1cc(Nc2cc(N3CCN(C)CC3)nc(Sc3ccc(NC(=O)C4CC4)cc3)n2)n[nH]1 [Tozasertib (VX-680, MK-0457)] | 6.99 °C | 1.33 °C | 0.64 °C | 1.35 °C | 0.54 °C | 3.08 °C | 4.7 °C | 8.53 °C | 2.62 °C | 2.03 °C
17 | C=CC(=O)Nc1cccc(Nc2nc(Nc3ccc(NC4CN(CCF)C4)cc3OC)ncc2C(F)(F)F)c1 | 0.83 °C | 0.67 °C | 0.56 °C | 8.48 °C | 0.5 °C | 0.39 °C | 1.26 °C | 0.98 °C | 0.06 °C | 0.29 °C
18 | COc1cc2nccc(Oc3ccc(NC(=O)Nc4cc(C)on4)c(Cl)c3)c2cc1OC [Tivozanib (AV-951)] | 2.56 °C | 3.55 °C | 0.02 °C | 1.3 °C | 0.02 °C | -0.03 °C | 2.67 °C | 3.47 °C | 4.03 °C | 0.72 °C
19 | Cc1cc(Nc2cc(Cl)nc(Oc3ccc([N+](=O)[O-])cc3)n2)n[nH]1 [Autophinib] | 1.3 °C | 0.33 °C | 0.63 °C | 0.34 °C | 0.56 °C | 0.75 °C | 0.7 °C | 0.47 °C | 1.06 °C | 1.26 °C
20 | CC(C)S(=O)(=O)c1ccc2nccc(Nc3ccc4scnc4c3)c2c1 | 1.88 °C | 0.89 °C | 0.51 °C | 0.9 °C | 0.22 °C | 0.37 °C | 0.61 °C | 2.38 °C | 2.44 °C | 0.32 °C
21 | Cc1cccc(CC(=O)N2CCc3c2ccc(-c2cn(C)c4ncnc(N)c24)c3F)n1 | 1.87 °C | 0.61 °C | 0.63 °C | 0.44 °C | 0.12 °C | 0.29 °C | 0.3 °C | 0.7 °C | 3.73 °C | 0.27 °C
22 | C=CC(=O)Nc1cc(Nc2nccc(-c3c[nH]c4ccccc34)n2)c(OC)cc1N(C)CCN(C)C | 1.45 °C | 0.35 °C | 0.7 °C | 5.75 °C | 0.52 °C | 0.87 °C | 1.28 °C | 4.03 °C | 2.42 °C | 0.37 °C
23 | CO[C@H]1C[C@@H]2CC[C@@H](C)[C@@](O)(O2)C(=O)C(=O)N2CCCC[C@H]2C(=O)O[C@H]([C@H](C)C[C@@H]2CC[C@H](n3cnnn3)[C@H](OC)C2)CC(=O)[C@H](C)/C=C(\C)[C@@H](O)[C@@H](OC)C(=O)[C@H](C)C[C@H](C)/C=C/C=C/C=C/1C [Zotarolimus(ABT-578)] | 1.04 °C | 0.46 °C | 0.79 °C | 0.05 °C | 0.77 °C | 0.89 °C | 0.33 °C | 0.66 °C | 2.27 °C | 0.4 °C

From the supplement of paper PMC9694430
